Inconclusive results are not listed. The source made the active and inactive calls. Unless noted, calls follow the shape of the dose curve; as a rule, active = well fitted curve in the direction sought with a large enough effect in the repeat runs; inconclusive = weak or mixed curves; inactive = no such curve, though single readings can be large; an effect the other way counts as inactive or inconclusive. Residues, ends and D or L forms follow the SMILES beside them.
Assays:
[1] = biological target: Retinoic acid receptor RXR-alpha (Homo sapiens) (UniProt P19793); test: qHTS assay to identify small molecule agonists of the RXR signaling pathway (AID 1159527; calls by dose curve; also: nearly all actives have a fitted effect of over 35% in size)
Retinoic acid receptor RXR-alpha (Homo sapiens), sequence (P19793 whole entry, looked up): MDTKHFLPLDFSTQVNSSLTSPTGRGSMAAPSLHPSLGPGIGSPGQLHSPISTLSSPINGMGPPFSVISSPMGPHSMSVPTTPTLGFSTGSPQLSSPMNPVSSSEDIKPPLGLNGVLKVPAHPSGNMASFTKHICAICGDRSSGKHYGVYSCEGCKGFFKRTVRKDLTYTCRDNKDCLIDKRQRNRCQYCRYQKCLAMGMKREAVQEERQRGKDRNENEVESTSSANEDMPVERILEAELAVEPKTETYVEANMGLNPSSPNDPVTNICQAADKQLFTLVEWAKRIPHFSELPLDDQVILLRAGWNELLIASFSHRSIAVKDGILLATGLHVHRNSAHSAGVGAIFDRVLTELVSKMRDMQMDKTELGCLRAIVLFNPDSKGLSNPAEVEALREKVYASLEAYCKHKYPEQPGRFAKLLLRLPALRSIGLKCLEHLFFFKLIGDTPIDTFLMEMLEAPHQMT
How it was run: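 Read-out: beta-lactamase FRET ratio (405 nm excitation, 460 and 530 nm emission) after 2 hr substrate loading at room temperature. Cells were RXR-alpha-UAS-bla HEK 293T treated with compounds for 16 hr in 2% charcoal-stripped FBS medium.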

[2] = qHTS assay to identify small molecule agonists of the RXR signaling pathway - cell viability counter screen (AID 1159529); also: series mostly up to about 77 µM; nearly all actives have a fitted effect of over 50% in size
How it was run: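 HEK 293T RXRa-bla cells, 2% CS-FBS; 5 h settle; cpd 16 h 37 C, 5% CO2; CellTiter-Glo 30 min RT, luminescence. Tetraoctyl ammonium bromide as positive control.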

[3] = qHTS assay to identify small molecule antagonists of the retinoid acid receptor (RAR) signaling pathway - cell viability counter screen (AID 1159551); also: nearly all actives have a fitted effect of over 35% in size
How it was run: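 Luminescent ATP quantitation (CellTiter-Glo) gave cell viability in C3RL4 cells exposed to test chemicals for 6 h at 37 C alongside 1 uM final retinol.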

[4] = qHTS assay to identify small molecule antagonists of the retinoic acid receptor (RAR) signaling pathway (AID 1159552; also: nearly all actives have a fitted effect of over 50% in size)
How it was run: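 Cells of the C3RL4 line were seeded, incubated overnight, then dosed with compounds in DMSO followed immediately by retinol (1 uM final). Six hours later luciferase detection reagent went in; signal was measured after 30 min at RT.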

[5] = qHTS assay to identify small molecule agonists of the retinoic acid receptor (RAR) signaling pathway (AID 1159553)
How it was run: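 Luminescence from a RARE-driven luciferase reporter in C3RL4 cells served as the read-out, measured after 30 min with detection reagent at room temperature. Compounds in DMSO were applied for 6 hr at 37 C following overnight seeding.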

[6] = qHTS assay to identify small molecule antagonists of the estrogen related receptor (ERR) signaling pathway - cell viability counter screen (AID 1224818);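 also: series mostly up to about 46 µM; viability measured after 17.5 h of compound exposure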
How it was run: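 Multiplexed counter screen to separate cytotoxic compounds from true ERR modulators. ERR cells received DMSO-dissolved compounds after a 6 h pre-incubation, were exposed 17.5 h at 37 C, then assayed with CellTiter-Fluor fluorescence.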

[7] = qHTS assay to identify small molecule antagonists of the estrogen related receptor signaling pathway with the pleiotropic PPARgamma coactivator (PGC) cell viability counter screen (AID 1224822; also: series mostly up to about 46 µM)
How it was run: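 Cells: PGC/ERR, 2,000/well, 1536-well format. Pre-incubation 6 h, 37 C/5% CO2. Compound exposure 17.5 h, 37 C. Detection: CellTiter-Fluor, 30 min, fluorescence.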

[8] = qHTS assay to identify small molecule antagonists of the estrogen related receptor (ERR) signaling pathway from Tox21 library - cell viability counter screen (AID 1224834); also: nearly all actives have a fitted effect of over 30% in size
How it was run: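 Fluorescence from CellTiter-Fluor gives the viability read-out, taken 30 min after reagent addition. Before that, ERR cells seeded 6 h earlier were incubated with compounds for 17.5 h at 37 C.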

[9] = biological target: Luciferin 4-monooxygenase (Photinus pyralis) (UniProt P08659); test: qHTS assay to identify small molecule inhibitors of firefly luciferase (AID 1224835); also: series mostly up to about 120 µM; nearly all actives have a fitted effect of over 25% in size
Luciferin 4-monooxygenase (Photinus pyralis), sequence (P08659 whole entry, looked up): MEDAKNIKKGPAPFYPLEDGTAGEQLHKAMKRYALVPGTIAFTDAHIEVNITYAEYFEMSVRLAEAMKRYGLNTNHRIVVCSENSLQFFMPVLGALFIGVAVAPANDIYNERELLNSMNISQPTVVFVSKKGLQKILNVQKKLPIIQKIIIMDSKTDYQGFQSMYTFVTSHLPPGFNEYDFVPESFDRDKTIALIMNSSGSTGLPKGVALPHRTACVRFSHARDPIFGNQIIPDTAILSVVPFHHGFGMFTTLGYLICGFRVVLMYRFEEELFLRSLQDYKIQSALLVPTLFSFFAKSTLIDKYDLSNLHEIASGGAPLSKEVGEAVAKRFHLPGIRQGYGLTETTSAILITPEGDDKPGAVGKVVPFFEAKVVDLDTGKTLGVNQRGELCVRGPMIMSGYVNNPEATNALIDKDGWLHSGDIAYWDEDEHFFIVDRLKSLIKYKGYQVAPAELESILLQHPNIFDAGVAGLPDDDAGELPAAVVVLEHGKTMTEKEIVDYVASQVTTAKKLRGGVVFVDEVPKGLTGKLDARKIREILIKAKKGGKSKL
How it was run: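 Quantitative HTS format; KM concentrations of both substrates. Purified P. pyralis FLuc activity quantified from luminescence images.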

[10] = qHTS assay to identify small molecule agonists of the constitutive androstane receptor (CAR) signaling pathway - cell viability counter screen (AID 1224836); also: series mostly up to about 92 µM; nearly all actives have a fitted effect of over 45% in size
How it was run: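 HepG2-CYP2B6-hCAR, 2500 cells/well, 4 h pre-incubation; cpd 15 conc + PK11195 0.75 uM final; 23 h, 37 C/5% CO2; CellTiter-Fluor, fluorescence.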

[11] = qHTS assay to identify small molecule antagonists of the constitutive androstane receptor (CAR) signaling pathway - cell viability counter screen (AID 1224837); also: series mostly up to about 92 µM; nearly all actives have a fitted effect of over 45% in size
How it was run: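 HepG2-CYP2B6-hCAR cells, 2500/well, 4 hr pre-incubation; compound titration, 15 conc.; CITCO 50 nM final; 23 hr, 37 C/5% CO2; CellTiter-Fluor, fluorescence intensity.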

[12] = qHTS assay to identify small molecule antagonists of the estrogen related receptor signaling pathway with the pleiotropic PPARgamma coactivator (PGC) from Tox21 10K library - cell viability counter screen (AID 1224840; active = well fitted cell-killing curve with a large enough effect in the repeat runs, not every such curve was filed as active; also: nearly all actives have a fitted effect of over 40% in size)
How it was run: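 PGC/ERR cells, 2,000/well; 6 h pre-incubation 37 C/5% CO2; cpd in DMSO via pin tool; 17.5 h 37 C; CellTiter-Fluor, 30 min; fluorescence.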

[13] = biological target: Nuclear receptor subfamily 1 group I member 3 (Homo sapiens) (UniProt Q14994); test: qHTS assay to identify small molecule antagonists of the constitutive androstane receptor (CAR) signaling pathway (AID 1224838);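 also: HepG2 cells stably expressing hCAR with CYP2B6 luciferase reporter stimulated by CITCO; nearly all actives have a fitted effect of over 40% in size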
Nuclear receptor subfamily 1 group I member 3 (Homo sapiens), sequence (Q14994 whole entry, looked up): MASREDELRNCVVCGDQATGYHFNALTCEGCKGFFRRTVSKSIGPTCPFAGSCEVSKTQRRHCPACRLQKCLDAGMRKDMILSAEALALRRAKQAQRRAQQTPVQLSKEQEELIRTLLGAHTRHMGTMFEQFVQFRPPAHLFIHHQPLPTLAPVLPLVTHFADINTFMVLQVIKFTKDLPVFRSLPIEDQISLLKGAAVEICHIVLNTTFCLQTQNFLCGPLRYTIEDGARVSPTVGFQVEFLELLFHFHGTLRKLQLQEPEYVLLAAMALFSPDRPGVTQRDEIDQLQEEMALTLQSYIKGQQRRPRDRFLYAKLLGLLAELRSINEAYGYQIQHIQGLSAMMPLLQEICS
How it was run: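 HepG2-CYP2B6-hCAR cells; 4 h pre-incubation; cpd (15 conc) + CITCO 50 nM final; 24 h, 37 C/5% CO2; ONE-Glo, luminescence.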

[14] = biological target: Nuclear receptor subfamily 1 group I member 3 (Homo sapiens) (UniProt Q14994); test: qHTS assay to identify small molecule agonists of the constitutive androstane receptor (CAR) signaling pathway (AID 1224839);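 also: HepG2 cells stably carrying human CAR and a CYP2B6 luciferase reporter; series mostly up to about 92 µM; nearly all actives have a fitted effect of over 15% in size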
How it was run: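 HepG2-CYP2B6-hCAR cells, 2500/well, 4 h pre-incubation; compounds 15 conc.; PK11195 0.75 uM final; 24 h, 37 C/5% CO2; ONE-Glo luciferase read.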

[15] = qHTS assay to identify small molecule antagonists of the estrogen related receptor signaling pathway with the pleiotropic PPARgamma coactivator (PGC) from Tox21 10K library (AID 1224841; call rule not given here; also: series mostly up to about 92 µM; actives are mostly falling curves and most rising ones were filed inactive; nearly all actives have a fitted effect of over 50% in size)
How it was run: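 PGC/ERR cell line, 2,000 cells/well; 6 h pre-incubation 37 C/5% CO2; compounds (DMSO) pinned in; 18 h, 37 C; One-Glo, 30 min RT; luminescence.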

[16] = qHTS assay to identify small molecule agonists of the estrogen related receptor signaling pathway with the pleiotropic PPARgamma coactivator (PGC) from Tox21 10K library (AID 1224842); also: nearly all actives have a fitted effect of over 15% in size
How it was run: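 PGC/ERR reporter cells (NTP line) were seeded 2,000 per well, rested 6 h at 37 C/5% CO2, then pin-dosed with compounds in DMSO for 18 h at 37 C; luciferase read by One-Glo luminescence after 30 min at room temperature.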

Measured: Potency

CCCNC(=O)NS(=O)(=O)c1ccc(Cl)cc1
not listed: [13] | [14] | [15] | [16]
inactive: all other assays above

O=C(O)CCCCCCCC(=O)O
not listed: [15] | [16]
inactive: all other assays above

CC(C)(Oc1ccc(C2CC2(Cl)Cl)cc1)C(=O)O (configuration not stated)
not listed: [15] | [16]
inactive: all other assays above

COC(=O)[C@H](Cc1ccccc1)NC(=O)[C@@H](N)CC(=O)O (H-Asp-Phe-OMe)
not listed: [6] | [7] | [13] | [14] | [15] | [16]
inactive: all other assays above

CC(O)C(=O)O (configuration not stated)
not listed: [6] | [7] | [15] | [16]
inactive: all other assays above

CC(=O)Nc1nnc(S(N)(=O)=O)s1
not listed: [15] | [16]
inactive: all other assays above

CCCN(CCC)S(=O)(=O)c1ccc(C(=O)O)cc1
not listed: [6] | [7] | [13] | [14]
inactive: all other assays above

Cc1cc(=O)n(-c2ccccc2)n1C
not listed: [6] | [7]
inactive: all other assays above

— PubChem BioAssay (Tox21)
